# Source: PubChem BioAssay (NCI)
# The panel holds about 83,000 compounds, 20% with a hit somewhere; the sample as a whole holds those more often.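 Assay: single dose, 48 h. Readout: percent growth (0 = no net growth; negative = cell death). Active: <10.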 A number with no mark means an inactive call. The source made the active and inactive calls.
# System: SK-MEL-5 melanoma
# Assay: NCI-60 one-dose screen, 48 h (100 = growth as untreated, 0 = no growth, -100 = all killed)
# Conditions: 10 µM
row,Structure (SMILES),growth
1,CCc1ccc(-c2ccc(-n3nc(C)c4c(N)nc(Cc5ccccc5)nc43)cc2)cc1,95.5%
2,O=[N+]([O-])c1ccc2ncccc2c1Cl,89.3%
3,Cc1ccc(-n2nnnc2N)c(C)c1,115%
4,Oc1ccc(-c2[nH]c3ccccc3c2-c2nc3ccccc3o2)cc1,43.4%
5,CCc1ccc(C2=NN(c3ccc(S(C)(=O)=O)cc3)C(=O)CC2)cc1,10.7%
6,COc1ccc(-c2nn(-c3cccc(Cl)c3)cc2-c2c(C#N)c(=O)n3[nH]c(-c4ccc(C)cc4)nc3c2C#N)cc1,68.6%
7,O=C1c2ccccc2C(=O)c2c1ccc(C(Br)Br)c2[N+](=O)[O-],60.8%
8,CCOC(=O)CC(S(=O)(=O)c1ccccc1)S(=O)(=O)c1ccccc1,96.6%
9,CC(=O)Nc1ccc(S(=O)(=O)c2ccnc3cc(Cl)ccc23)cc1,71.8%
10,O=C(Nc1cc([N+](=O)[O-])c2[nH]c(=O)c3ccccc3c2c1)C(F)(F)F,91%
11,COc1cc2c(cc1NC(=O)C(F)(F)F)-c1ccc(NC(=O)C(F)(F)F)cc1C2,90.8%
12,COc1ccc(/C(C#N)=C/c2cccc(OC)c2OC)cc1,73.1%
13,C/C(=C/CCC(C)[C@@H]1CC[C@]2(C)C3=C(CC[C@@]12C)[C@@]1(C)CCC(=O)C(C)(C)[C@@H]1CC3)C(=O)O (some centres not stated),-98.2% (active)
14,N#CC1=CC2CN(Cc3ccccc3)C1C1C(=O)N(c3ccccc3)C(=O)C21 (configuration not stated),93.3%
15,COC(=O)C1OC1c1cc([N+](=O)[O-])ccc1OC (configuration not stated),98.8%
16,O=c1cn[nH]c2ccc(Br)cc12,100%
17,COc1cc(CNC(=O)C2CSC3(C)c4ccccc4C(=O)N23)cc(OC)c1OC (configuration not stated),102%
18,O=C1/C=C/[C@@H](O)[C@@H]2C[C@@H](O)C[C@H]2/C=C/CCC[C@H](C(F)(F)F)O1,-98.3% (active)
19,O=C1CCn2c1c(O)c1ccccc1c2=O,103%

row,Structure (SMILES),growth
1,COc1ccc(/C(=N\N)C(=O)c2ccccc2)cc1 (tested in a mixture with another compound),97.3%
2,O=C(CCl)Nc1ccc(Cc2ccc(NC(=O)CCl)cc2)cc1,-88.5% (active)
3,CCOC(=O)C1=CSC2=NC3=C(CCC/C3=C\c3cc(OC)c(OC)c(OC)c3)C(c3cc(OC)c(OC)c(OC)c3)N12 (configuration not stated),60.3%
4,C=CCSC(CC)(CC)C(=O)NC,103%
5,CCN(CCCNc1cc2c(c(N)c1S(=O)(=O)O)C(=O)c1ccccc1C2=O)c1ccccc1,95.2%
6,Cc1ccc(S(=O)(=O)N/N=C2\CCCc3ccccc32)cc1,103%
7,COc1cc(-c2nn(-c3cccc(NC(=O)CCNc4ccc(N5CCOCC5)cc4)c3)cc2-c2ccncc2)ccc1Cl,-40.5% (active)
8,COc1cc2c(cc1NC(=O)C(Cl)Cl)-c1ccc(NC(=O)C(Cl)Cl)cc1C2,22.5%
9,OCC1OC2C(NC(=S)N2c2ccccc2)C(O)C1O (configuration not stated),98.5%
10,Cc1cc(O)ccc1C1=NN(c2ccc(S(C)(=O)=O)cc2)C(=O)CC1,68.3%
11,Cc1c(Cl)cccc1NC(=O)CN1CCOCC1,101%
12,O=C1c2ccccc2C(=O)c2c1ccc(C(Br)Br)c2Cl,74%
13,CC[C@@H](C(=O)[C@@H](C)[C@@H](O)[C@H](C)[C@@H]1O[C@@H]([C@@H](CC)C(=O)N(CC)CC)CC[C@@H]1C)C1O[C@]2(C=CC(=O)[C@]3(CC[C@@](C)([C@H]4CC[C@](O)(CC)[C@H](C)O4)O3)O2)[C@H](C)C[C@@H]1C (some centres not stated),-42.9% (active)
14,COc1cc(C(=O)n2nc(-c3cc(OC)c(OC)c(OC)c3)nc2N)cc(OC)c1OC,94.5%
15,COc1ccc(C(=O)N2C=Cc3ccccc3C2C#N)cc1 (configuration not stated),101%
16,COc1ccc(-c2nn(-c3cccc(Cl)c3)cc2-c2cc(-c3ccccc3)[nH]c(=O)c2C#N)cc1,39.9%
17,CCOC(=O)C1C(C(=O)OCC)C2C(=O)C3C(C(=O)OCC)C(C(=O)OCC)C3C(=O)C12 (configuration not stated),100%
18,CC1=CC2C(C(O)CC3(C)C2CC(C)C32OCOC23COCO3)C2(C)C/C(=C/O)C(=O)C=C12 (configuration not stated),44.2%
